Hits are enriched below; roughly 0.85% of the tested compounds scored in any of these assays.
APE1 inh – APE1 (human) endonuclease inhibition. P27695. recombinant APE1, TAMRA/BHQ-2 abasic DNA cleavage fluorescence. Potency, µM (top dose mostly 65.8 µM), without a hit: top-dose activity change, negative = inhibition, most hits filed as inhibitors. actives 0.35% (n = 350,000). AID 2517;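 further: plate controls were vehicle for no effect and reference inhibitor for full effect; nearly all actives have a fitted effect of over 55% in size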
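Enzyme (0.75 nM final) and test compound are incubated 15 min at room temperature before adding 50 nM quenched THF abasic-site duplex. Cleavage dequenches TAMRA, followed at 525/598 nm over three reads one minute apart.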
BLM inh – Bloom syndrome helicase (human) inhibition. P54132. recombinant BLM DNA unwinding, fluorescence dequenching. actives 0.2% (n = 350,000). AID 2528. Potency, µM (highest dose often 56.1 µM), without a hit: at the highest dose activity change, negative = inhibition, actives largely listed as inhibitors;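 further: plate controls were vehicle for no effect and no enzyme for full effect; nearly all actives have a fitted effect of over 35% in size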
RECQ1 inh – RECQ1 (human) helicase inhibition; actives 0.54% (n = 240,000); AID 2549; P46063; RECQ1 DNA unwinding, red fluorescence kinetic read; Potency, µM (doses to about 57.3 µM), for the others: at the top dose activity, negative = inhibition, actives largely listed as inhibitors;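 further: plate controls were vehicle for no effect and no enzyme for full effect; nearly all actives have a fitted effect of over 30% in size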
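RECQ1T1 50 nM; forked duplex (20 bp + 30-nt ss tails) 200 nM, ATP 2 mM final; pH 8.0, 2 mM MgCl2, 2.5 ug/ml poly(dI-dC); 15 min compound preincubation; discontinuous kinetic read over 2 h at RT.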
PGK inhibitor – blocks T. brucei phosphoglycerate kinase | P07378 | PGK/GAPDH coupled, Kinase-Glo luminescence, 60 min | Potency, µM (top dose mostly 57.5 µM), without a hit: at the top dose activity change, negative = inhibition, hits mostly inhibitors | actives 0.043% (n = 380,000); further: nearly all actives have a fitted effect of over 60% in size
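Luminescent ATP detection (Kinase-Glo Plus) follows a 60-minute room-temperature incubation, with wells lacking PGK as controls. Buffer: 100 mM TEA (pH 7.6), 5 mM MgCl2, 0.01% Tween-20. Coupling enzyme GAPDH (100 nM final) supplies unstable 1,3-BPG in-well.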
TDP1 inh – TDP1 (human) enzyme inhibition; Q9NUW8; recombinant TDP1, AlphaScreen DNA substrate cleavage; Potency, µM (series often up to 130 µM), for inactives: at the highest dose activity change, negative = inhibition, actives largely listed as inhibitors; actives 0.28% (n = 350,000); AID 485290; further: nearly all actives have a fitted effect of over 40% in size
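Signal: AlphaScreen proximity between streptavidin donor and anti-FITC acceptor beads on intact substrate. Reaction: Tdp1 1 nM, substrate 15 nM final, 5 min RT after 15 min compound preincubation.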
GLS inh – blocks human kidney-isoform glutaminase activity. O94925. GLS enzymatic activity, qHTS titration. Potency, µM (titrated, usually from 45.5 µM), for the others: at the top dose activity change, negative = inhibition, most hits filed as inhibitors. actives 0.21% (n = 410,000). AID 624170
Target sequence (O94925 whole entry, looked up, canonical isoform): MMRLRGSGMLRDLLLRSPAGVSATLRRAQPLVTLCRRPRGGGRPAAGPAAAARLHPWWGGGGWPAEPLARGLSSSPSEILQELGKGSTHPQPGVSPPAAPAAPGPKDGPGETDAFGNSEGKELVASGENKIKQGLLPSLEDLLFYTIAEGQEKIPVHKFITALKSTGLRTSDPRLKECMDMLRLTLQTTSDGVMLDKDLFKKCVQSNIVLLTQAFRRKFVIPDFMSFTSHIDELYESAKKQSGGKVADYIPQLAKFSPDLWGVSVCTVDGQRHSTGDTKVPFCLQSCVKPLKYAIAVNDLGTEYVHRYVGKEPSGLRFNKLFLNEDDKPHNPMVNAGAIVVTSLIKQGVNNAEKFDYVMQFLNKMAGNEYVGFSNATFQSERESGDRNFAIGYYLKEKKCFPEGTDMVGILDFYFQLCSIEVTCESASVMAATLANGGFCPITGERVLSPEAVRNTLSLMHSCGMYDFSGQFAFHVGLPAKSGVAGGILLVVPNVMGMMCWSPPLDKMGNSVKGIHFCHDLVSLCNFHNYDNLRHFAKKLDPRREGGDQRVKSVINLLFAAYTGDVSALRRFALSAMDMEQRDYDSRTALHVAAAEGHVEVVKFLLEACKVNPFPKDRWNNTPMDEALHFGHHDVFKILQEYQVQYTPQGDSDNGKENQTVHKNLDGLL
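Read-out is an Amplex red fluorescence increase coupled through glutamate oxidase and HRP, measured before and after 30 min room-temperature incubation. hKGA is in 45 mM KH2PO4 (pH 8.2) with 0.02% Tween-20; glutamine added as 1mM solution.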
* = called active by the depositor; i = inactive; ? = inconclusive; . = not tested or not shown; ! = not active in a repeat; [ ] = dose if it differs, or a comment. The call rests on the fitted dose curve; in most records, active means well fitted curve in the direction sought with a large enough effect; inconclusive means small, poorly fitted or top-dose-only effect, or another doubt; inactive means no such curve, though single readings can be large; an effect the other way counts as inactive or inconclusive. Unless noted, on the % scale 0 is the no-effect control and ±100 the full control effect; potency means the concentration at half of the fitted maximal effect.

SMILES | APE1 inh | BLM inh | RECQ1 inh | PGK inhibitor | TDP1 inh | GLS inh
Cc1c(P(=S)(c2ccccc2)c2ccccc2)c2ccccc2n1C/C=C/c1ccccc1 | . | . | . | . | 0% | .
O=c1c(=O)n(O)c2ccccc2n1O | -2% | -7% | i | 2% | -3% | 13µM*
O=C1CCc2cc(S(=O)(=O)Nc3ccccc3-c3ccccc3)ccc2N1 | . | . | . | . | 2% | .
Cc1ccc(OCC(=O)Oc2ccc(C)c(C)c2)cc1 | -42% | -5% | . | -2% | 50µM* | -11%
Cc1ccc(CSC2=NS(=O)(=O)c3ccccc32)cc1 | . | . | . | . | -2% | .
CC1(C)SC2[C@@H](N=CN3CCCCCC3)C(=O)N2[C@H]1C(=O)O (some centres not stated) | . | -4% | . | . | -4% | -18%
COc1cc(/C=C/C(=O)OCC(=O)Nc2ccc(Cl)cn2)ccc1O | ? | . | . | -1% | 28µM* | -6%
Cn1c(SCC(=O)NCCc2ccc(S(N)(=O)=O)cc2)nc2ccccc2c1=O | 0% | 3% | 2% | 6% | 5% | 2%
O=C(COc1ccccc1[N+](=O)[O-])N/N=C/c1ccc(O)c([N+](=O)[O-])c1 | -6% | 1% | 0% | -1% | 9% | 2%
CC1=C(C#N)C(=O)NC(=O)/C1=C\c1ccc(-c2cc(C)c(C)cc2[N+](=O)[O-])o1 | -8% | -19% | -6% | -14% | 5% | 11µM*
CN(CCCC1CCCC1)C(=O)c1cc(COc2c(F)cccc2F)on1 | -40% | -16% | . | 1% | 79µM* | 2%
c1coc(-c2cnc3ccccc3n2)c1 | . | . | . | -5% | . | 1%
CC(C)(C)OC(=O)C[C@H]1C/C=C\C[C@H](CC(=O)N[C@H](CO)Cc2ccccc2)C(=O)N[C@H](C(C)(C)C)COC1=O | -6% | . | . | -10% | 3% | 2%
COc1cc(C(=O)OC(COCCC(C)C)CN2CCOCC2)cc(OC)c1OC (configuration not stated) | . | . | . | . | . | -3%
COC(=O)C1=C(O)C2(C(=O)O)CC(C(=O)OC)=C(O)C(C(=O)O)(C1)C2 | -3% | 0% | -7% | 7% | . | 11µM*
COc1ccccc1CNc1ncncc1-c1ccccc1C | -5% | 5% | -13% | . | 32µM* | .
N#C/C(=C\c1ccc(-c2ccc(C(=O)O)cc2)o1)C(=O)NCC1CCCO1 (configuration not stated) | ? | 3% | -5% | 3% | 56µM* | -5%
CSCC[C@H](N)C(=O)N[C@@H](CCC(=O)O)C(=O)N[C@H](C(=O)NCC(=O)N[C@@H](Cc1c[nH]c2ccccc12)C(=O)N[C@@H](Cc1ccc(O)cc1)C(=O)N[C@@H](CCCNC(=N)N)C(=O)N[C@@H](CO)C(=O)N1CCC[C@H]1C(=O)N[C@@H](Cc1ccccc1)C(=O)N[C@@H](CO)C(=O)N[C@@H](CCCNC(=N)N)C(=O)N[C@H](C(=O)N[C@H](C(=O)N[C@@H](Cc1cnc[nH]1)C(=O)N[C@@H](CC(C)C)C(=O)N[C@@H](Cc1ccc(O)cc1)C(=O)N[C@@H](CCCNC(=N)N)C(=O)N[C@@H](CC(N)=O)C(=O)NCC(=O)N[C@@H](CCCCN)C(=O)O)C(C)C)C(C)C)C(C)C | -7% | 21% | -7% | . | 17% | .
CN(C)c1ncc2nc(-c3ccc(Cl)cc3)c(=O)n(Cc3ccc(F)cc3)c2n1 | 32µM* | 1% | -6% | . | . | .
COc1ccc(/C(C)=N/Nc2ccc(F)cc2F)c(O)c1 | 0% | -5% | -2% | -9% | 9% | -6%
CN(C)c1cc(NC(=O)CNC(C)(C)C)c(O)c2c1C[C@@H]1C[C@H]3[C@H](N(C)C)C(=O)C(C(N)=O)=C(O)[C@@]3(O)C(=O)C1=C2O | . | . | . | . | . | 6.3µM*
CC(C)(C)n1ncc2c(=O)n(Cc3ccccc3-c3ccccc3)cnc21 | -1% | . | . | . | . | .
COCCCNc1nc(SCc2ccccc2)nc2sc3c(c12)CCC3 | 0% | -9% | -10% | -3% | 1% | 1%
CNc1ccc(O)cc1 | -8% | . | 32µM* | . | 15% | .
COc1ccc(-c2nc3c(c4c2C[C@H](c2ccccc2)OC4)CN(S(=O)(=O)c2ccc(C#N)cc2)CC3)c(C)c1 | 5%[12.4 µM] | -5%[12.4 µM] | -6%[11.5 µM] | . | 6%[21 µM] | .
SMILES | APE1 inh | BLM inh | RECQ1 inh | PGK inhibitor | TDP1 inh | GLS inh
Cc1c(Br)c(=O)oc2c(Br)c(O)c(O)cc12 | 3% | 7.9µM* | i | ? | 5% | 16%
CC[C@]1(O)C[C@@H]2CN(CCc3c([nH]c4ccccc34)[C@@](C(=O)OC)(c3cc4c(cc3OC)N(C)C3[C@]45CCN4CC=C[C@](CC)(C45)[C@@H](OC(C)=O)[C@]3(O)C(=O)OC)C2)C1 (some centres not stated) | 1% | . | -14% | . | 9% | .
Cn1c(C=O)c(C#Cc2ccccc2)c2ccccc21 | 8% | . | . | 3% | 20µM* | 0%
O=c1c2ccccc2sn1-c1ccccc1F | . | . | . | 4% | . | 7.9µM*
O=C1c2ccccc2C(=O)C12OC2c1cccc2ccccc12 (configuration not stated) | -8% | 18µM* | 3% | -15% | -5% | -27%
CCOc1ccc(-n2c(=S)sc3c(=O)[nH]c(SCC(=O)N4CCC(C)CC4)nc32)cc1 | 0% | -7% | -3% | 7%[11.5 µM] | 5% | 7.1µM*
COC(=O)COc1ccc2oc(=O)cc(-c3cc4cccc(OC)c4o3)c2c1 | -45% | -27% | . | 10% | 45µM* | -25%
O=C1NC(=S)N/C1=C/c1ccc(-c2c(Br)cc([N+](=O)[O-])cc2Br)o1 | -11% | -15% | -29% | . | . | .
CC(C)NCC(O)c1ccc(O)c(O)c1 (configuration not stated) | -4% | -1% | -2% | -4% | -9%[56.1 µM] | 52%
COc1ccc(/C=N/NC(=O)c2ccccc2O)cc1Cn1cc([N+](=O)[O-])cn1 | -5% | -6% | 5% | -5% | 5% | 2%
O=C(OC1CCOC1=O)c1ccc(Cl)c(S(=O)(=O)N2CCOCC2)c1 (configuration not stated) | ? | . | . | -13% | 28µM* | ?
C[C@H]1C[C@@H]2[C@H]([C@@H](O)C[C@@]3(C)[C@H]2CC[C@]3(O)C(=O)COC(=O)CCC(=O)O)[C@@]2(C)C=CC(=O)C=C12 | . | . | . | . | . | -1%
CCCCC/C=C\C/C=C\CCCCCCCCCC(=O)NC(C)C(=O)O (configuration not stated) | -2% | 1% | i | . | 4% | .
Cc1cccc(S(=O)(=O)NC2CCN(C#N)C2)c1 (configuration not stated) | . | . | . | . | 0% | .
O=C(O)COn1c(-c2ccccc2)nc2ccc([N+](=O)[O-])cc21 | ? | -21% | i | -11% | 25µM* | ?
CC(C)(C)c1ccc(Oc2ccc(NC(=O)C3CC=CCC3C(=O)O)cc2)cc1 (configuration not stated) | -1% | ? | i | -2% | . | 4%
Cc1noc(C)c1-c1nc(NC2CC2)c2ccccc2n1 | -2% | 0% | -2% | . | . | .
CCc1ccc(C=C2SC(=S)N(CCCC(=O)Nc3ccc(C(=O)O)cc3)C2=O)cc1 | . | . | . | . | . | 11%
Cc1ccc(NC(=O)COC(=O)CCC2CCCC2)c(Br)c1 | 6% | . | . | 11% | 56µM* | 19%
CCOC(=O)Cc1csc(N/N=C\c2cccc(Br)c2)n1 | 5% | -4% | -17% | -6% | 7% | 20µM*

Compound activity from PubChem BioAssay.
